About 1,400 (0.41%) of roughly 340,000 compounds were called active. The sample as a whole holds a higher share of actives than the screen did. Unmarked numbers belong to inactive results.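 The calls were made as follows: active = response above a set limit, near 3 SD of response in nonfluorescent compounds (cut at about 42% in these data); inactive = the rest.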
These compounds were tested against Beta-2 adrenergic receptor (Homo sapiens) (UniProt P07550) (assay: beta2AR agonists driving receptor internalization, primary screen, cell-based, FAP fluorogen, flow cytometry (AID 504454)). Conditions: Am2.2-beta2AR cells, active compounds read high, concentration not given here.
Sequence of Beta-2 adrenergic receptor (Homo sapiens) (P07550 whole entry, looked up): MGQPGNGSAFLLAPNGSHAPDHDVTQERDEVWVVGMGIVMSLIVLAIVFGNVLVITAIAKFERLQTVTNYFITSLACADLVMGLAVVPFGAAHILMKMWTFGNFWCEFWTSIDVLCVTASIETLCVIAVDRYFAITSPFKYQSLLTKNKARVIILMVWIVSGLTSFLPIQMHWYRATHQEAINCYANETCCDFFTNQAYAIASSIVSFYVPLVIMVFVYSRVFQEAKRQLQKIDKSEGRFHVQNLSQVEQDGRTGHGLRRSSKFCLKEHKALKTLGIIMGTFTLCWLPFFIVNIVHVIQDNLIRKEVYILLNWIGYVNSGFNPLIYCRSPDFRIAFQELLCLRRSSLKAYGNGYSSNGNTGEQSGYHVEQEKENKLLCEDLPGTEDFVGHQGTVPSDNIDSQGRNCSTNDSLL

First: COc1ccc(C2c3[nH]c4ccccc4c3CCN2CCCn2cccn2)cc1C (stereo not given)
Second: COC(=O)c1[nH]c2ccccc2c1NC(=O)CN1CCCc2ccccc21
The response of the first is lower: -1.99% for the first, 6.44% for the second.

Compared with `Cc1ccc(N2C(=O)CC(N3CCSCC3)C2=O)c(C)c1` (stereo not given), `Cc1cnc(C)c(N2CCN(C(=O)C3CCC(=O)N(CCc4cccc(F)c4)C3)CC2)n1` (stereo not given) is lower in response: -0.71% for the first, -4.11% for the second.

Compared with `CC(C)(C)NC(=O)CN(C(=O)c1ccc(Cl)nc1)c1cccc2ccccc12`, `Cc1ccc(NC(=O)CN(C)C(=O)Cn2nnc(-c3ccccc3)n2)cc1` is lower in response: 1.65% for the first, -5.12% for the second.

Compared with `CC(=O)OCCOCn1cnn2c(=O)c(Br)c(C)nc12`, `CCCC(=O)Nc1nnc(CC(=O)OCC)s1` is higher in response: -5.29% for the first, 8.2% for the second.

First: NC(=O)C1(N2CCCC2)CCN(Cc2ccccc2)CC1
Second: COCC1CCN(C(=O)CCc2nnc(C3(c4ccc(Cl)cc4)CCC3)o2)C1 (stereo not given)
The response of the first is higher: -1.07% for the first, -4.25% for the second.

Compared with `C/C(=N\N)c1c(-c2ccccc2)c2cc(Br)ccc2[nH]c1=O`, `O=C1c2oc3ccccc3c(=O)c2C(c2cccc(O)c2)N1c1ccccn1` (stereo not given) is lower in response: -0.61% for the first, -12.8% for the second.

First: CCCOc1ccc(C2c3c(oc4cc(C)c(C)cc4c3=O)C(=O)N2CCCN2CCOCC2)cc1 (stereo not given)
Second: CCOC(=O)c1ccc(NC(=O)Cn2cnc3cc(C)c(C)cc32)cc1
The response of the first is lower: -4.95% for the first, 9.03% for the second.

First: COCCCn1c(SCc2cccc(OC)c2)nc2cc(OC)c(OC)cc2c1=N
Second: COc1ccc(CCNC(=O)CCc2ccccc2O)cc1OC
The response of the first is higher: 7.49% for the first, 0.69% for the second.

First: CN1CCN(C(CNS(=O)(=O)c2cccs2)c2cccnc2)CC1 (stereo not given)
Second: Cc1ccc(CNC(=O)CCC(=O)N2CC(C)Sc3ccccc32)cc1 (stereo not given)
The response of the first is higher: -2.41% for the first, -5.01% for the second.

Compared with `COc1ccc(C[C@H]2CN3C(=NC[C@H]3C)N2CCNC(=O)CCC2CCCCC2)cc1`, `COc1ccc(N2C(=O)CC(Sc3n[nH]c(-c4ccc(C)cc4)n3)C2=O)cc1` (stereo not given) is lower in response: 8.82% for the first, 1.89% for the second.

With `CC(=O)Nc1ccc(N2C(=O)CC(Sc3nccc(C)n3)C2=O)cc1` (stereo not given) the response was 1.18%.

`COC(=O)c1[nH]c2ccc(Br)cc2c1NC(=O)Oc1ccccc1` was tested, and the response was 43.5% (active).
In the case of `COCCN1C(=O)c2oc3c(C)cc(C)cc3c(=O)c2C1c1cccc(O)c1` (stereo not given), the response is reported as 51.7% (active).
`CCOc1ccccc1N1C(=O)CC(Sc2nccc(C)n2)C1=O` (stereo not given) was tested, and the response was 47.5% (active).
In the case of `CCOC(=O)c1ccc(NC(=O)Cn2nnc(-c3ccc(C)cc3)n2)cc1`, the response is reported as 91.8% (active).

— PubChem BioAssay AID504454 (NMMLSC, 2011)
